Screening results from PubChem.
The list is not random: actives were taken first. Their share in the collection is about 1.6%.
KCNQ2 enhance = potentiators of rat KCNQ2 potassium channel. O88943. B-score at 10 µM. CHO-K1 KCNQ2, FluxOR thallium flux fluorescence; hits give high values. 310,000 compounds, 0.54% hits;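 active = fluorescence ratio B-score at least 3 SD of library B-scores, with initial fluorescence B-score within 3 of them, cut at about 5.3 in these data; same plate scores as AID 2156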;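 note: B-score of peak minus minimum over baseline fluorescence ratio after K+ and Tl+ stimulus; positive B-score means potentiation of KCNQ2 with more thallium influx and brighter signal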
KCNQ2 inh = inhibitors of rat KCNQ2 potassium channel; 310,000 compounds, 1.1% hits; CHO-K1 KCNQ2, FluxOR thallium flux, 20 min; hits give low values; AID 2156; B-score at 10 µM;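 active = fluorescence ratio B-score at most minus 3 library SDs, with starting brightness B-score within 2 library SDs, cut at about -5.5 in these data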
Kir21 confirm = confirmation of mouse Kir2.1 potassium channel inhibitors. shares compounds with KCNQ2 enhance. Kir2.1-expressing cells, FluxOR thallium flux fluorescence; hits give low values. Tl flux remaining, % of negative control (hits give low values), % at 10 µM. 2,300 compounds, 41% hits;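 active = Primary-screen hit whose thallium flux fell at least 3 control SD below untreated wells in both duplicates, with normal baseline fluorescence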
HEK293 ctr = parental HEK293 activity in Kir2.1 inhibitor counter-screen | shares compounds with KCNQ2 enhance | parental HEK293 cells, FluxOR thallium flux fluorescence; 0% = unstimulated blank wells | FluxOR signal as % of negative control (100 = no effect), % at 10 µM | 2,300 compounds, 19% hits | AID 2105;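 active = dye signal at least 3 control SD above or below untreated wells in both duplicates, raw fluorescence within 3, either direction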;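 note: percent is based on the flux ratio of peak minus minimum fluorescence over baseline F0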
CHO-K1 Tl ctr = counter-screen for KCNQ2 potentiators: effect in parental CHO-K1 cells; shares compounds with KCNQ2 enhance; FluxOR thallium flux fluorescence; zero = vehicle mean+3SD, 100% = vehicle-minus-blank window; activity increase over 3SD of controls, % at 10 µM; 1,200 compounds, 43% hits;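 active = signal rise of at least 3 SD above the untreated control mean, in both duplicate wells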;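 note: counter screen of KCNQ2 potentiator hits so any rise reflects channel-independent effects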
KCNQ1 pot spec = tests whether KCNQ2 potentiators also act on human KCNQ1. shares compounds with KCNQ2 enhance. CHO KCNQ1 stable, FluxOR thallium flux fluorescence; beyond 3SD, as % of vehicle-control signal. activation over 3SD threshold, % at 10 µM. 1,200 compounds, 28% hits;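 active = fluorescence ratio rise of at least 3 SD of vehicle wells above their mean, in both replicate wells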
Target sequence (P51787 whole entry, looked up): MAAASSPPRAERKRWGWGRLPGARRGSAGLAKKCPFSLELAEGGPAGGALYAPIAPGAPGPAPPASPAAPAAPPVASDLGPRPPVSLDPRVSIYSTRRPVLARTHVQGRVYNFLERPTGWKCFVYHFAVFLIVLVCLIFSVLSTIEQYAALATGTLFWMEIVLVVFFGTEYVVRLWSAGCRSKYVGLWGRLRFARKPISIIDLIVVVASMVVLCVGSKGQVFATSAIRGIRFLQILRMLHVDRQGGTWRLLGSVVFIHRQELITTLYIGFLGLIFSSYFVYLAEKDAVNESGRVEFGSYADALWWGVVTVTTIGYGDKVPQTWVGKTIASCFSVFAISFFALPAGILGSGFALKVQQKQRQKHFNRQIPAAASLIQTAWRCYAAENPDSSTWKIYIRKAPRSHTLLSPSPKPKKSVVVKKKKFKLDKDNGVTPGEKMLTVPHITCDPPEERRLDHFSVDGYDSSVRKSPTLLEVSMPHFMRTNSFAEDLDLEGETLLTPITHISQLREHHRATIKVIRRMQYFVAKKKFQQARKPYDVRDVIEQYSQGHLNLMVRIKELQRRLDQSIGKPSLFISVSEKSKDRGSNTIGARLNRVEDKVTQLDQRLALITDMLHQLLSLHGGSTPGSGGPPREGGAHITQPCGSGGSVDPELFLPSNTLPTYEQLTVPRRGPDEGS
KCNQ2 pot confirm = rat KCNQ2 channel potentiator confirmation | shares compounds with KCNQ2 enhance | CHO-KCNQ2 cells, FluxOR thallium flux fluorescence | potentiation, less the hit threshold, % at 10 µM | 1,200 compounds, 68% hits;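 active = fluorescence ratio rising 3 SD or more over the vehicle control mean in both replicates, plus primary screen hit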;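 note: peak minus minimum thallium fluorescence divided by baseline after K/Tl stimulus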
Kir21 spec = tests whether KCNQ2 potentiators also affect mouse Kir2.1. shares compounds with KCNQ2 enhance. HEK293 Kir2.1, FluxOR thallium flux fluorescence. activity over 3SD threshold, % at 10 µM. 1,200 compounds, 2% hits;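 active = fluorescence ratio rise of at least 3 SD above the vehicle-control mean, seen in both replicates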
KCNQ2 W236L MoA = KCNQ2 potentiators acting on retigabine-insensitive rat KCNQ2 W236L mutant; shares compounds with KCNQ2 enhance; CHO KCNQ2-W236L, automated patch clamp current; current increase over 3SD of negative controls (%), hits give high values, % at 25 µM; 940 compounds, 10% hits;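 active = current increase at least 3 SD of the untreated controls above them in both duplicate recordings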
Of the large screens only hits and unclear results are named; the others gave an inactive call (follow-up assays come after a bar, where shown).

CN(C)CCN(Cc1ccccc1)C(=O)[C@H](Cc1ccccc1)N1C(=O)c2ccccc2C1=O	none | Kir21 confirm 69% | HEK293 ctr inactive
COc1cccc(CNS(=O)(=O)c2ccc3c(c2)N(C)CCO3)c1	none (no result: KCNQ2 enhance)
COc1ccc(S(=O)(=O)N2CCC(c3cc(-c4cccc5ccccc45)n[nH]3)CC2)cc1	none (no result: KCNQ2 enhance)
Oc1ccc(CN2CCc3ccccc3C2)c2cccnc12	KCNQ2 enhance 13 | Kir21 confirm 32% | HEK293 ctr inactive | CHO-K1 Tl ctr 44 | KCNQ1 pot spec inactive | KCNQ2 pot confirm 1.3 | Kir21 spec inactive | KCNQ2 W236L MoA inactive
Clc1ccccc1OCCCn1ccnc1	none
CN(Cc1ccccc1)C(=O)COc1ccccc1Cl	none (no result: KCNQ2 enhance)
COc1cc(F)ccc1S(=O)(=O)n1c(C)nc2ccccc21	none (no result: KCNQ2 enhance) | Kir21 confirm 52.5% | HEK293 ctr inactive
COc1ccc(CNCc2ccc(OC)c3ccccc23)cc1	none | Kir21 confirm 20% | HEK293 ctr inactive
S=C(NCCc1cccc(Cl)c1)NCc1ccccc1	KCNQ2 enhance 7.5 | CHO-K1 Tl ctr 9.3 | KCNQ1 pot spec 41 | KCNQ2 pot confirm 12 | Kir21 spec inactive | KCNQ2 W236L MoA inactive
On1c(-c2ccccc2)nc2ccc(Cl)cc21	none (no result: KCNQ2 enhance)
Cc1ccc(C(=O)NC(=S)N(C)C2CCCCC2)cc1	KCNQ2 enhance 5.73 | Kir21 confirm inactive | HEK293 ctr 212.0% | CHO-K1 Tl ctr inactive | KCNQ1 pot spec 18.3 | KCNQ2 pot confirm 31.1 | Kir21 spec inactive | KCNQ2 W236L MoA inactive
C=CCSc1nc2ccsc2c(=O)n1-c1cccnc1	none (no result: KCNQ2 enhance)
CCCCCCCCCCOC(=O)Cn1c(COc2cccc(C)c2)[n+](C)c2ccccc21	none | Kir21 confirm inactive | HEK293 ctr inactive
CCn1ncc([N+](=O)[O-])c1C(=O)Nc1c(C)cccc1C	KCNQ2 enhance 13.8 | Kir21 confirm inactive | HEK293 ctr inactive | CHO-K1 Tl ctr inactive | KCNQ1 pot spec inactive | KCNQ2 pot confirm inactive | Kir21 spec inactive
O=C(Nc1ccc(S(=O)(=O)Nc2cnc3ccccc3n2)cc1)c1ccc([N+](=O)[O-])cc1Cl	none
c1ccc(-c2n[nH]c(-c3ccccn3)n2)cc1	KCNQ2 enhance 14 | Kir21 confirm inactive | HEK293 ctr inactive | CHO-K1 Tl ctr inactive | KCNQ1 pot spec inactive | KCNQ2 pot confirm 48 | Kir21 spec inactive | KCNQ2 W236L MoA inactive
O=C(O)Cc1ccc(OCc2ccc(Cl)nc2)cc1	none (no result: KCNQ2 enhance)
c1ccc(CN2CCC(=NNc3nc4ccccc4[nH]3)CC2)cc1	none
COc1ccccc1NCC(O)Cn1c2ccccc2c2ccccc21 (configuration not stated)	none
COc1ccc(CCN(Cc2nc3ccccc3c(=O)[nH]2)C(=O)c2ccco2)cc1	none
CCCN(CCC)S(=O)(=O)c1ccc(Cl)c([N+](=O)[O-])c1	none (no result: KCNQ2 enhance)
O=C(O)C1Cc2[nH]cnc2C(c2ccccc2O)N1 (configuration not stated)	none (no result: KCNQ2 enhance)
CN1C(=O)CCC(CCC(=O)O)(c2ccccc2O)C1=O (configuration not stated)	none
c1ccc(COc2ccccc2CNC23CC4CC(CC(C4)C2)C3)cc1	none (no result: KCNQ2 enhance) | Kir21 confirm 42% | HEK293 ctr inactive
COc1ccc(CNCC(O)(c2ccc(F)cc2)c2ccc(F)cc2)cc1	none (no result: KCNQ2 enhance) | Kir21 confirm inactive | HEK293 ctr inactive
Cc1cc(C)c(OCCCCN(C)Cc2ccccc2)c(C)c1	none (no result: KCNQ2 enhance) | Kir21 confirm 22% | HEK293 ctr inactive
CCC1CCCCN1C(=O)c1ccc([N+](=O)[O-])o1 (configuration not stated)	none (no result: KCNQ2 enhance)
O=C(c1ccc2c(c1)OCO2)C1CCCN(Cc2ccc(OC(F)F)cc2)C1 (configuration not stated)	none (no result: KCNQ2 enhance) | Kir21 confirm inactive | HEK293 ctr 122.5%
CC(=O)CCSc1ncnc2sc(-c3ccccc3)cc12	none (no result: KCNQ2 enhance)
COc1ccc(C(=O)C(Sc2nnc(C)c(=O)[nH]2)c2ccc(OC)cc2)cc1 (configuration not stated)	none (no result: KCNQ2 enhance)
COc1ccc(/C=C/c2cc(C(F)(F)F)on2)cc1	none (no result: KCNQ2 enhance)
CCCCN1CCc2c1nc1ccc(Br)cc1c2N	none | Kir21 confirm 24% | HEK293 ctr inactive
S=C(NCc1cccs1)Nc1ccccc1	none
Cc1c(NC(=O)C(C)OC(=O)CCOc2ccccc2)c(=O)n(-c2ccccc2)n1C (configuration not stated)	none
CN(C)C(=O)COC(=O)[C@H](Cc1ccccc1)NC(=O)c1ccco1	none (no result: KCNQ2 enhance)
Cc1ccc(-c2nnc(-c3ccccc3)c(-c3ccccc3)n2)cc1	none (no result: KCNQ2 enhance)
COc1ccc(S(=O)(=O)N2CCCCCC2)cc1C(=O)N(C)Cc1ccc(C)cc1	none (no result: KCNQ2 enhance)
Cc1ccc(NC(=O)C(C)OC(=O)c2ccc(NC(=O)CC#N)cc2)cc1S(=O)(=O)N1CCOCC1 (configuration not stated)	none
Cc1ccc(C(=O)N[C@@H](C)CN2C3=NC[C@H](C)N3C[C@H]2Cc2ccc(O)cc2)cc1Br	none (no result: KCNQ2 enhance)
COc1ccc([C@H]2[C@H](C(=O)OC(C)(C)C)N3N=Cc4ccccc4C3C23C(=O)c2ccccc2C3=O)cc1OC (some centres not stated)	none (no result: KCNQ2 enhance)
CC(=O)CC1(O)C(=O)N(Cc2ccccc2)c2ccccc21 (configuration not stated)	none
CCc1nc(N2CCCCC2)c2oc3ccccc3c2n1	none (no result: KCNQ2 enhance)
CN1CCN(C(CNC(=O)C(=O)NC2CCCC2)c2ccc(F)cc2)CC1 (configuration not stated)	none
COc1ccc2c(c1)O[C@H](c1ccc3c(c1)OCO3)[C@@H](OC(=O)N[C@H](C)C1CCCCC1)C2=O	none (no result: KCNQ2 enhance)
O=C(O)CC(C(=O)Nc1ccc(F)cc1)C1CCCO1 (configuration not stated)	none
